Broadly, the inhibition is the change of the read-out against control, counted positive when it falls.

Structures are written as SMILES.

One assay deals with Hexose transporter 1 (Plasmodium falciparum) (UniProt O97467). As to the kind of experiment: ST_JUDE_LEISH: Cytotoxicity at 2uM final concentration against transgenic Leishmania Mexicana promastigotes LmPfHT that are glucose transport deficient and complemented with the Plasmodium falciparum hexose transporter. Activity is measured by DNA content using SYBR green in vitro. The class given is functional.
On to `CCOc1ccc(NC(=O)c2ccc(NCCCN3CC(C)CC(C)C3)c([N+](=O)[O-])c2)cc1` (centres undefined), for which the inhibition worked out at 0.9%.
On the same count and under the same terms, with `O=C(CCc1c[nH]cn1)Nc1cccc(-c2cccc(-c3nc4ccccc4[nH]3)c2)c1` the figure was 13.2%.
On the same count and under the same terms, in the case of `CCOC(=O)c1nc(-c2cccnc2)[nH]c1NC(=S)NCc1ccccc1` it was 0.92%; in that of `COc1cc(Cc2cnc(N)nc2N)ccc1OCc1ccc(NC(C)=O)cc1`, 4.96%.
On the same count and under the same terms, in the case of `CCN(CC)S(=O)(=O)c1cc(-c2ccc(=O)n(CC(=O)c3ccc(C)cc3)n2)ccc1C` it was 6.23%.
`CCOC(=O)NOC(C(=O)O)c1ccccc1` (centres undefined): the inhibition is -0.31%.
The same measure, in the same setting: with `COCc1cc(C)nc2sc(C(=O)Nc3cc(C(C)(C)C)ccc3O)c(N)c12` the figure was 2.62%; with `O=C(c1cccc(-c2noc(C(F)(F)F)n2)c1)N1CCN(c2nsc3ccccc23)CC1`, -1.92%; with `CCCCCCOc1ccc(C(=O)NCCCC2CCN(CCCCCNC(=O)C=Cc3ccc(Cl)c(Cl)c3)CC2)cc1`, 4.46%.

A further assay has as its target Glucose transporter (Leishmania mexicana) (UniProt O61059). As to the kind of experiment: ST_JUDE_LEISH: Cytotoxicity at 2uM final concentration against transgenic Leishmania Mexicana promastigotes LmGT2 that are glucose transport deficient and complemented with the L. Mexicana glucose transporter 2. Activity is measured by DNA content using SYBR green in vitro. It counts as functional.
Consider `COc1ccc(-c2ncnc(C(F)(F)F)c2-c2ccc(Cl)cc2)c(O)c1`, for which the inhibition is 2.96%.
Regarding `CCc1ccc(S(=O)(=O)Nc2ccc(CCN3CCC(N4CCCCC4)CC3)cc2)cc1`, the inhibition was 11.4%.
Take `CCCc1cc(OC)c(CC2c3cc(O)c(Cl)cc3C(c3ccccc3)CN2C)cc1OC` (centres undefined): the inhibition was determined as 3.98%.
Same read-out and setting: with `O=C(Nc1ccc(-c2nc3ccccc3[nH]2)cc1)c1ccc(S(=O)(=O)N2CCCCCC2)cc1` the figure was 1.91%.
Consider `COc1ccc(Nc2nccc(N3CCC(NC(=O)C(C)c4ccc(Cl)cc4)CC3)n2)cc1` (centres undefined), for which the inhibition was 0.26%.
On the same count and under the same terms, with `CCCCCCn1c(Sc2ccc(C#N)c([N+](=O)[O-])c2)nnc1-c1cc(OC)cc(OC)c1` the figure was 4.53%; with `CCCCN1C(=N)NC(c2ccccc2)(c2ccccc2)C1=O`, 3.58%; with `Cc1[nH]c(C)c(-c2ccc(-c3cc(C(F)(F)F)cc(C(F)(F)F)c3)nc2)c(=O)c1Br`, 5.42%.
Consider `O=C(Nc1cc(Cl)c(Cl)cc1NC(=O)c1cccc(-c2ccccc2)c1O)c1cccc(-c2ccccc2)c1O`, for which the inhibition is 2.6%.
Take `COc1cc(Cc2cnc(N)nc2N)c2ccsc2c1OC`: the inhibition was found to be 1.58%.
On the same count and under the same terms, in the case of `COc1ccccc1OCCN(CC(O)COc1cccc2[nH]c3ccccc3c12)CC(O)COc1cccc2[nH]c3ccccc3c12` (centres undefined) it was 2.35%; in that of `CC(C)NCc1ccc(-c2ccc(-c3nc4cc(C(F)(F)F)ccc4[nH]3)s2)cc1`, 15.3%; in that of `O=[N+]([O-])c1nc(Br)n(Cc2ccc(Cl)cc2)n1`, 4.39%.
Still for that read-out and setting: with `CC(C)(C)c1ccc(S(=O)(=O)Nc2ccccc2N2CCOCC2)cc1` the figure was 0.2%.
On the same count and under the same terms, with `Cc1nc(O)c2c(ccc3ccc(CN(C)c4ccc(C(=O)N[C@@H](CCC(=O)O)C(=O)O)cc4)cc32)n1` the figure was -1.57%; with `Cc1cc(=O)c(-c2ccc(OCCSc3ccc(C(F)(F)F)cn3)cc2)c(C)[nH]1`, 2.2%; with `NC(=O)c1cnc2cc(-c3ccncc3)cc(Nc3ccc(NC(=O)C4CCCCC4)cc3)c2c1`, 1.29%.
With `O=c1ccc(-c2nc3cc(Cl)c(Cl)cc3n2Cc2ccc(Cl)cc2Cl)c[nH]1`, the inhibition is -0.93%.
The same measure, in the same setting: with `Cc1ccccc1C1CCN(C2CCC(NC(=O)/C=C/c3ccc(C(F)(F)F)cc3F)CC2)CC1` (centres undefined) the figure was 0.34%.
The same measure, in the same setting: in the case of `O=C(NC1CCC(N2CCC(c3nc4ccccc4s3)CC2)CC1)c1cc2ccccc2[nH]1` (centres undefined) it was -1.51%; in that of `CCCC1N=C(N)N=C(N)N1c1ccc(C)cc1` (centres undefined), 2.47%.
Same read-out and setting: with `O=[N+]([O-])c1ccc(C2=NN(S(=O)(=O)c3c(Cl)cc(Cl)cc3Cl)CCCC2)cc1` the figure was -0.34%; with `FC(F)(F)c1ccc2[nH]ccc(=NN=Cc3ccccc3)c2c1`, 0.98%.
As to `CC(C)(C)OC(=O)C1CCCN(Cc2ccc(-c3cccc(-c4nc5ccccc5[nH]4)c3)cc2)C1` (centres undefined), the inhibition is 0.78%.
Regarding `C=CCOC(=O)N1CCC(CNCc2cccc(-c3cccc(-c4nc5cc(F)ccc5[nH]4)c3)c2)C1` (centres undefined), the inhibition was -0.93%.
The same measure, in the same setting: with `Cc1onc(-c2ccccc2)c1-c1nc(NCc2ccccc2Cl)no1` the figure was 1.32%; with `O=C(Nc1ccc(I)cc1)Nc1ccc(Cn2ncc(N3CCCNCC3)c(Cl)c2=O)cc1`, 0.24%; with `O=C(NCC1CCN(CCN2CCC(c3cn(CCO)c4ccccc34)CC2)CC1)c1ccc(-c2ccc(C(F)(F)F)cc2)cc1`, 3.71%.
For `COCCCNC(=O)C1CCN(C(c2ccc(Cl)cc2)c2ccc(Cl)cc2)CC1`, the inhibition was determined as 4.61%.
The same measure, in the same setting: with `COc1ccc(C(=O)CCC(=O)N(CCC2CCCN2C)Cc2ccc(-c3ccc(CNCCc4ccc(S(C)(=O)=O)cc4)cn3)cc2)cc1F` (centres undefined) the figure was 9.19%; with `CC[C@H]1CN(Cc2cccc(O)c2)CC[C@H]1CCCc1ccnc2ccc(O)cc12`, 3.98%; with `CCOc1ccc(NC(=O)c2ccc(NCCCN3CC(C)CC(C)C3)c([N+](=O)[O-])c2)cc1` (centres undefined), 1.09%.
The same measure, in the same setting: in the case of `O=C(CCc1c[nH]cn1)Nc1cccc(-c2cccc(-c3nc4ccccc4[nH]3)c2)c1` it was 11.3%.
The same measure, in the same setting: in the case of `CCOC(=O)c1nc(-c2cccnc2)[nH]c1NC(=S)NCc1ccccc1` it was 3.75%; in that of `COc1cc(Cc2cnc(N)nc2N)ccc1OCc1ccc(NC(C)=O)cc1`, 3.61%.
On to `CCN(CC)S(=O)(=O)c1cc(-c2ccc(=O)n(CC(=O)c3ccc(C)cc3)n2)ccc1C`, for which the inhibition amounted to 2.45%.
Turning to `CCOC(=O)NOC(C(=O)O)c1ccccc1` (centres undefined), the inhibition came to 0.52%.
On the same count and under the same terms, in the case of `COCc1cc(C)nc2sc(C(=O)Nc3cc(C(C)(C)C)ccc3O)c(N)c12` it was -0.92%; in that of `O=C(c1cccc(-c2noc(C(F)(F)F)n2)c1)N1CCN(c2nsc3ccccc23)CC1`, -1.66%; in that of `CCCCCCOc1ccc(C(=O)NCCCC2CCN(CCCCCNC(=O)C=Cc3ccc(Cl)c(Cl)c3)CC2)cc1`, 3.91%.

Values taken from ChEMBL document CHEMBL3433997, “St. Jude Leishmania screening dataset” (2016).
